Source: PubChem
Tb PYK inh: inhibitors of Trypanosoma brucei pyruvate kinase. TbPYK enzyme, Kinase-Glo Plus ATP luminescence, 45 min. 410,000 compounds, 0.12% hits. Q57TT1. Potency, µM (top dose mostly 76.8 µM), for the others: at the top dose activity, negative = inhibition, actives largely listed as inhibitors; note: potency is the fitted concentration of half-maximal effect; % is set by controls: 0 for no effect and ±100 for the full control effect; nearly all actives have a fitted effect of over 50% in size
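In this concentration-response screen, enzyme-free wells defined baseline while DMSO plates tracked drift. Each reaction combined TbPYK, substrate, compound and 130 uM ADP for 45 min at room temperature. Kinase-Glo Plus luminescence gave the signal.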
CHX counter: counter-screen for Shiga toxin inhibitors: cycloheximide protein synthesis inhibition. cell reporter, cycloheximide protein synthesis inhibition counterscreen. max response, %. 300,000 compounds, 12% hits. AID 2314; in the data active = max response mostly above about 13%, no sharp cut-off; inactive = mostly below about 14%; note: read at 38.3 µM for the half of the compounds with a filed dose; 0% is about no effect
RE007 growth inh: less growth of the S. pombe RE007 Vpr strain | S. pombe RE007 Vpr strain, BacTiter-Glo ATP luminescence, 24 h | Potency, µM (highest dose often 92.2 µM), without a hit: at the highest dose activity change, negative = less growth, actives largely listed as inhibitors | 360,000 compounds, 0.21% hits; active = well fitted falling curve with a large enough effect; inconclusive = small, poorly fitted or top-dose-only effect; inactive = no such curve, though single readings can be large or run the other way; note: potency is the fitted concentration of half-maximal effect; % is set by controls: 0 for no effect and ±100 for the full control effect; nearly all actives have a fitted effect of over 50% in size
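Fission yeast strain RE007, carrying one chromosomally integrated HIV-1 vpr copy, was seeded at OD 0.01 in PMG+AL medium with 23 nL pinned compound. After 24 h at 30 °C and 99% humidity, viability was read by BacTiter-Glo luminescence.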
LmPK inhibitor: inhibitors of Leishmania mexicana pyruvate kinase; AID 1721; purified LmPK, Kinase-Glo ATP luminescence, 1 h; 290,000 compounds, 0.37% hits; Potency, µM (doses to about 57.5 µM), for inactives: at the highest dose activity change, negative = inhibition, hits mostly inhibitors; Q27686; note: potency is the fitted concentration of half-maximal effect; % is set by controls: 0 for no effect and ±100 for the full control effect
Target sequence (Q27686 whole entry, looked up): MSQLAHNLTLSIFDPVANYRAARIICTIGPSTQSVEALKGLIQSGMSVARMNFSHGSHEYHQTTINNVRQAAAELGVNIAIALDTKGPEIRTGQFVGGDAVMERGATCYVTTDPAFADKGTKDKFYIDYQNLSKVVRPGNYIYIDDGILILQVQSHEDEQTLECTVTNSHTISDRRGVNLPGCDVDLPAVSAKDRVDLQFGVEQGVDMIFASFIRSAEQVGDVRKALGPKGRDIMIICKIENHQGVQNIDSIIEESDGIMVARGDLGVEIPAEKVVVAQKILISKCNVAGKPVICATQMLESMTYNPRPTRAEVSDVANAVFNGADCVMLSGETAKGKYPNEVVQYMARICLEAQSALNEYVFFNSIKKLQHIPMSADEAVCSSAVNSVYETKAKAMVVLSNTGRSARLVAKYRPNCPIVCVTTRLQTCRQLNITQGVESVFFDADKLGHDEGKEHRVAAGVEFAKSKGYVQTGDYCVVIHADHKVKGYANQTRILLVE
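0.1 nM LmPK, 0.5 mM PEP, 0.1 mM ADP; 50 mM imidazole pH 7.2, 7 mM MgCl2, 50 mM KCl; 1 h RT. Kinase-Glo luminescence readout, normalized to no-enzyme (full inhibition) and uninhibited wells.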
Shiga inhibitor: blocks Shiga toxin action in Vero cells; Vero cells, Shiga toxin protein synthesis inhibition reporter; inhibition, % at 38.7 µM; 290,000 compounds, 9.2% hits; AID 2315; in the data active = inhibition mostly above about 28%, no sharp cut-off; inactive = mostly below about 43%; note: 0% is about no effect
Giardia FBPA inh: inhibitors of Giardia lamblia fructose-1,6-bisphosphate aldolase; Potency, µM (doses to about 59.6 µM), inactives show at the top dose activity, negative = inhibition, hits mostly inhibitors; A8B2U2; purified Giardia FBPA; 290,000 compounds, 0.71% hits; note: potency is the fitted concentration of half-maximal effect; % is set by controls: 0 for no effect and ±100 for the full control effect; nearly all actives have a fitted effect of over 55% in size
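40 nM FBPA preincubated 10 min at RT with compound (up to 57.5 uM final), then substrate plus GAPDH/TPI/NAD/arsenate coupling and diaphorase/resazurin added. Fluorescence read after 20 min at RT, 525/598 nm.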
Numbers without * were called inactive; ? = inconclusive; . = not tested or not shown; [ ] = dose if it differs, or a comment. Only a selection was taken, and hits are over-represented in it overall. Unless noted, calls come from the whole dose curve; as a rule, active = well fitted curve in the direction sought with a large enough effect; inconclusive = small, poorly fitted or top-dose-only effect, or another doubt; inactive = no such curve, though single readings can be large; an effect the other way counts as inactive or inconclusive.

SMILES	Tb PYK inh	CHX counter	RE007 growth inh	LmPK inhibitor	Shiga inhibitor	Giardia FBPA inh
CCOc1ccc(N2C(=O)CC(SCc3nc4ccccc4[nH]3)C2=O)cc1 (configuration not stated)	5%	8	10µM*	2%	10	-17%
CC(=O)Nc1ccc(Nc2nc(-c3cc4ccccc4oc3=O)cs2)cc1	-6%	47*	-4%	6%	69*	-7%
Cc1noc(C)c1C(=O)N1CCC1(C)C(=O)NS(=O)(=O)c1cccc(F)c1 (configuration not stated)	-3%	.	11%	.	.	.
CCC1(CC)Cc2ccccc2-c2nc(NN)[nH]c(=O)c21	1%	10	-9%	1%	3	?
Cc1ccc(NC(=O)Nc2cccc([N+](=O)[O-])c2)cc1F	-6%	31*	1%	0%	54*	-1%
O=C(NC(=S)Nc1ccc2c(c1)C(=O)c1ccccc1C2=O)c1ccc(F)cc1	.	72*	.	-4%	103*	-11%
COCCn1c(=O)c(-c2ccc(OC)cc2)nc2cnc(Oc3ccc(OC)cc3)nc21	0%	.	.	.	.	-1%
CCc1ccc(NC(=O)CSc2nc3ccccc3nc2N2CCCC2)cc1	-3%	2	-11%	1%	2	8%
COc1ccc(NC2=NCC(C)S2)cc1 (configuration not stated)	5%	17*	-13%	8%	18	7%
COc1ccccc1-c1csc(C(O)c2ccccc2)n1 (configuration not stated)	0%	.	0%	.	.	.
Cc1ccc(S(=O)(=O)N[C@H]2COC(=O)[C@@H](C)COC(=O)C/C=C\[C@H]2C)cc1	.	.	.	.	.	-1%[12.9 µM]
CCCCN1C(=O)C2(NNc3ccccc3O2)c2ccccc21 (configuration not stated)	4%	47*	?	-5%	62*	?
O=C(Nc1ccc2c(c1)OCCO2)c1cc(-c2ccccc2)nc2ccccc12	1%	16	-8%	-7%	-16	2%
CC(C)c1cccc(C(C)C)c1NC(=O)c1ccc(-c2cc(Cl)ccc2Cl)o1	-4%	.	8%	.	.	.
O=C(OCc1nnc(-c2ccccc2)o1)c1cc(Cl)ccc1[N+](=O)[O-]	3%	31*	6%	-4%	57	2%
COc1cccc(NC(=O)COc2ccccc2C(N)=O)c1	1%	40*	-14%	?	60*	0%
Cc1ccc(NC(=O)Cc2nnc(SCC(=O)NC3CCCC3)n2C)cc1C	-1%	-2	-4%	-2%	-4	.
CC(C)OCCCNC(=O)C1CCN(S(=O)(=O)c2ccc3nc4c(c(C(=O)O)c3c2)CCCCC4)CC1	-1%	-2	26%	-2%	-5	-3%
COc1ccc(OC)c(C2C(C(=O)c3cccs3)=C(O)C(=O)N2c2cc(C)on2)c1 (configuration not stated)	3%	35*	0%	2%	90*	?
CC(=O)c1ccc(NC(=O)CCOc2cc(C)ccc2C)cc1	0%	41*	4%	5%	115*	-1%
C/C(N)=C(/C#N)C(=O)COC(=O)c1ccncc1	-1%	-2	3%	8%	-25	-8%
O=C(CSc1nc2ccccc2o1)N/N=C/c1ccc(O)c(O)c1	-4%	22*	2%	-2%	31*	-26%
CN1CCN(C(=O)c2cc(COc3ccccc3)on2)[C@@H](c2ccccc2)C1	-18%	55*	-19%	3%	117*	6%
CC(C)c1ccc(OCc2ccc(C(=O)N(C)C)o2)cc1	0%	65*	16%	0%	151*	-3%
COc1cc(NC(=O)c2ccccc2Cl)ccc1NC(=O)c1ccco1	5%	41*	-21%	4%	59	0%
SMILES	Tb PYK inh	CHX counter	RE007 growth inh	LmPK inhibitor	Shiga inhibitor	Giardia FBPA inh
CCOc1ncccc1C(=O)N=c1sccn1C	-1%	-1	2%	0%	4	-1%
COc1ccc(-c2coc3cc(O)cc(O)c3c2=O)cc1OC	3%	27*	38%	-3%	56*	1%
O=C(Nc1nnc(-c2ccccc2)o1)Nc1ccc(F)cc1F	-1%	2	9%	-5%	10	2%
CCOC(=O)c1ccc(N/C=C/C(=O)c2ccc(OC)cc2)cc1	0%	1	2%	3%	1	3%
CC(C)(C)c1ccc(C(=O)NC(=S)NCc2ccco2)cc1	-10%	24*	-16%	-6%	71	.
CSc1cccc(NC(=O)c2cnn3ccccc23)c1	-12%	45*	-18%	-16%	76*	-19%
CN(C)CCCN1c2ccccc2C(C)(C)c2ccccc21	2%	.	.	.	.	.
COc1ccc(N2Cc3cccc(C(=O)Nc4ccc(F)cc4)c3C2=O)cc1	-2%	.	.	.	.	.
COC(=O)C(Cc1cnc(Cl)s1)(C(=O)OC)c1ccc([N+](=O)[O-])cc1	-7%	-5	8%	1%	-45	0%
COc1ccccc1N1CCN(/N=C/c2c(C)nn(-c3ccccc3)c2C)CC1	2%	3	-5%	2%	8	-4%
CCc1ccc(NC(=O)c2cc(C)no2)cc1	1%	47*	6%	-1%	70*	-7%
CCOC(=O)c1c(C)[nH]c(C)c1S(=O)(=O)N1CCCC(C(=O)Nc2ccc(C)c(N(C)C)c2)C1 (configuration not stated)	3%	.	.	.	.	.
C[C@@H](NCc1cc(Br)cc2[nH]c(=O)c(=O)[nH]c12)P(=O)(O)O	.	.	.	.	.	-27%
C=C1CN(C(C(=O)OC)C(C)C)S(=O)(=O)c2ccc(F)cc21 (configuration not stated)	.	7	.	.	-6	0%
Nc1cc(C(=O)OCC(=O)N2CCC(Cc3ccccc3)CC2)ccc1Cl	-22%	.	-7%	.	.	.
CN(C)c1ccc2c(c1)C(=NO)c1ccccc1-2	-8%	.	-26%	.	.	.
Cc1cccc(-c2nnc(SCc3ccccc3)o2)c1	4%	28*	?	0%	92*	2%
CCN(C(=O)COC(=O)c1cc(C)n(-c2ccc(F)cc2)c1C)C1CCS(=O)(=O)C1 (configuration not stated)	6%	4	7%	6%	-7	-13%
O=C(N/N=C/c1ccc(N2CCOCC2)s1)c1ccccc1Cl	-16%	34*	-7%	-5%	109*	-7%
Cc1cccc(/C(N)=N/OC(=O)C23CC4CC(CC(C4)C2)C3)c1	-14%	42*	-12%	1%	84*	-2%
COc1ccc(/C=C/C(=O)NCc2ccccn2)cc1OC	-1%	12	-2%	-3%	-6	?
CNC(=O)Nc1ccc2snnc2c1	-3%	0	-9%	11%	30	-4%
COc1ccc(/C=C/C(=O)NCC2COc3ccccc3O2)cc1OC (configuration not stated)	3%	8	-4%	2%	12	3%
Cc1nn(-c2ccc(N3CCCC3)nn2)c(C)c1CCC(=O)Nc1ccccc1	-4%	.	.	.	.	.
